Test results taken from PubChem BioAssay (NCI).
This is part of a sample that, as a whole, favours compounds with a hit. Of some 83,000 tested, about 20% had one in any assay.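 Results are percent growth after 48 hours of single-concentration exposure. 100 means growth as in untreated cells, lower positive values show inhibition; negative values down to -100 show cell death.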 Active and inactive are the calls of the source. How the source made its calls: active means growth percent below 10; inactive means the rest.

What follows are compounds tested on HL-60(TB) leukemia (assay: NCI-60 one-dose screen, 48 h (100 = growth as untreated, 0 = no growth, -100 = all killed)). Conditions: 10 µM unless noted.

| Compound | growth |
| --- | --- |
| CC1CC(C)(C)OB(OC(C)CC(C)(C)OB2OC(C)CC(C)(C)O2)O1 (stereo not given) | 103% (inactive) |
| COc1ccc(C(=O)c2cc(OC)c(OC)c(OC)c2)cc1O | -29.1% (active) |
| COc1ccc(-n2nc(C)c3c(Nc4ccc(NC(=O)Nc5cccc(C(F)(F)F)c5)cc4)ncnc32)cc1 | -1.99% (active) |
| Cc1ccc(S(=O)(=O)OCCCOS(=O)(=O)c2ccc(C)cc2)cc1 | 54.4% (inactive) |
| CC(=O)N1N=C(c2ccc(Cl)cc2)CC1c1sc(Cl)nc1Cl (stereo not given) | 89.5% (inactive) |
| CC(O)C(O)C(O)C(O)C(O)C(=O)NNc1ccccc1 (stereo not given) | 116% (inactive) |
| O=C(NO)c1ccc(CNc2cccc3nc(C4CC4)n(-c4ccccc4)c(=O)c23)cc1 | 7.45% (active) |
| N=C(N)c1ccc(-c2cc(Cl)cc(Cl)c2)cn1 | 98.1% (inactive) |
| CC1C(=NC(=O)c2cnccn2)C(C)C(c2ccc(Cl)cc2)NC1c1ccncc1 (stereo not given) | 108% (inactive) |
| CCCCOc1ccc(/C(C)=N/Nc2cc(C)nc3ccc(Br)cc23)cc1 | 78.5% (inactive) |
| C=C1SC(=Nc2ccccc2Cl)N(C(=O)c2sc3ccccc3c2Cl)C1(C)C | 1.29% (active) |
| CC(=O)O[C@@H]1C2CCC3C(CC[C@@]4(C)C3CC[C@@H]4C(C)N(C)C)[C@@]2(C)CC[C@@H]1NC(=O)C=C(C)C (stereo not given in full) | -58.8% (active) |
| Cc1ccc([P+](Cc2ccccc2)(c2ccccc2)c2ccccc2)cc1 | -36.4% (active) |
| Oc1c(C(Nc2ccccc2Br)c2ccccc2)ccc2cccnc12 (stereo not given) | -17.8% (active) |
| O=C(Nc1cccc(-n2cc(-c3ccncc3)c(-c3ccc(Cl)c(O)c3)n2)c1)Nc1ccc(Cl)c(C(F)(F)F)c1 | -11.2% (active) |
| O=C(NNC(=O)c1ccc([N+](=O)[O-])cc1)c1ccc([N+](=O)[O-])cc1 | 88.3% (inactive) |
| CCOC(=O)C1=C(C)c2ccc(OC)c(OC)c2C1 | 106% (inactive) |
| CC[n+]1c(/C=C/c2ccc(N3CCCC3)cc2)cccc1/C=C/c1ccc(N2CCCC2)cc1 | -20.8% (active) |
| COc1ccc(C2c3ccc4ccccc4c3Oc3nc(C)[nH]c(=O)c32)cc1 (stereo not given) | 99.3% (inactive) |
| COc1ccc(OCC(CO)N2CCN(c3ccccc3)CC2)cc1 (stereo not given) | 123% (inactive) |

| Compound | growth |
| --- | --- |
| COc1ccc(-c2cs/c(=N\N=C\c3ccc(O)cc3O)n2/N=C/c2ccc(O)cc2O)cc1 | -32.6% (active) |
| Cn1c(=O)[nH]c(=O)c2nc3c(nc21)-c1ccccc1C3=O | 101% (inactive) |
| C#CC(OC(=O)N(C)C)(c1ccccc1)c1ccc(F)cc1 (stereo not given) | 127% (inactive) |
| CCN(CC)CCC(CNc1ccnc2cc(Cl)ccc12)c1ccccc1 (stereo not given) | 58.5% (inactive) |
| O=C1OCC2=C1C(c1cccc(Br)c1)c1cc3c(cc1N2CCO)OCCO3 (stereo not given) | -23.7% (active) |
| COc1ccc(/C=N/Nc2cc(=O)[nH]c3ccc(Cl)cc23)cc1 | 45.3% (inactive) |
| Nc1c2c(c(O)c3c1=C(CO)C=N3)=NCCS2=O (stereo not given) | -42.1% (active) |
| O=S(=O)(NCCCNc1cc(-c2cn(-c3ccccc3)nc2-c2cccc(O)c2)ccn1)c1cccc(F)c1 | 39.1% (inactive) |
| O=S(=O)(Oc1ccc(-c2ccc3sccc3c2)cc1)c1ccc(F)cc1 | 97.1% (inactive) |
| O=C(Nc1ccccc1)OCC1OCOC(COC(=O)Nc2ccccc2)C1OC(=O)Nc1ccccc1 (stereo not given) | 122% (inactive) |
| O=C1/C(=C/c2ccc(Cl)cc2Cl)CN(S(=O)(=O)c2ccccc2)C/C1=C\c1ccc(Cl)cc1Cl | 11% (inactive) |
| Fc1ccc(-c2nnc(-c3c(-c4ccc(F)cc4)nc4ccccn34)o2)cc1 | 103% (inactive) |
| NC(=O)c1c(NC(=O)c2ccc3c(c2)OCO3)sc2c1CCC(=O)C2 | -58.3% (active) |
| CCOc1cc(N)ccc1C(=O)NCCCN(CC)CC | 70.2% (inactive) |
| CN(C)CCN1C(=O)c2cccc3c(/C=C/CN4C(=O)c5cccc6cccc(c56)C4=O)ccc(c23)C1=O | 12.9% (inactive) |
| COc1cc(-c2nn(-c3cccc(NC(=O)Nc4ccc(Cl)c(Cl)c4)c3)cc2-c2ccncc2)ccc1Cl | -18.1% (active) |
| COc1ccc(C2CC(c3ccc4ccccc4c3)=NN2c2nc(O)c(C3=c4cc(Cl)ccc4=NC3=O)s2)cc1 (stereo not given) | -6.68% (active) |
| Cc1nc([N+](=O)[O-])c(Sc2nncc(-c3ccccc3)n2)n1C | 91.7% (inactive) |
| O=C(/C=C/c1ccccc1Cl)c1cccc(OCCCCOc2cccc(C(=O)/C=C/c3ccccc3Cl)c2)c1 | 105% (inactive) |
| CCn1cc(Cc2cc(C(=O)Nc3cc4cc(OC)c(OC)cc4c(C)n3)ccc2Cl)cn1 | 13.9% (inactive) |
